# The list is not random: actives were taken first. Their share in the collection is about 2.4%.
# POLH inh: blocks human DNA polymerase eta activity | Q9Y253 | recombinant Pol eta, fluorescent DNA replication assay | Potency, µM (titrated, usually from 114 µM), usual class: inhibitors | hit rate 1.2% among 390,000 | AID 588591
#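 Pol eta (10 nM) was preincubated with compounds for 15 min at room temperature, after which fluorescent replication substrate (50 nM final) was added to start the reaction. Fluorescence was read kinetically at 0 and 10 min.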
# GCN5L2 inh: inhibitors of human GCN5L2 histone acetyltransferase; GCN5L2 HAT assay, ThioGlo1 CoA-SH fluorescence; Q92830; hit rate 0.21% among 390,000; Potency, µM (highest dose often 58.9 µM), usual class: inhibitors
# Target sequence (Q92830 whole entry, looked up): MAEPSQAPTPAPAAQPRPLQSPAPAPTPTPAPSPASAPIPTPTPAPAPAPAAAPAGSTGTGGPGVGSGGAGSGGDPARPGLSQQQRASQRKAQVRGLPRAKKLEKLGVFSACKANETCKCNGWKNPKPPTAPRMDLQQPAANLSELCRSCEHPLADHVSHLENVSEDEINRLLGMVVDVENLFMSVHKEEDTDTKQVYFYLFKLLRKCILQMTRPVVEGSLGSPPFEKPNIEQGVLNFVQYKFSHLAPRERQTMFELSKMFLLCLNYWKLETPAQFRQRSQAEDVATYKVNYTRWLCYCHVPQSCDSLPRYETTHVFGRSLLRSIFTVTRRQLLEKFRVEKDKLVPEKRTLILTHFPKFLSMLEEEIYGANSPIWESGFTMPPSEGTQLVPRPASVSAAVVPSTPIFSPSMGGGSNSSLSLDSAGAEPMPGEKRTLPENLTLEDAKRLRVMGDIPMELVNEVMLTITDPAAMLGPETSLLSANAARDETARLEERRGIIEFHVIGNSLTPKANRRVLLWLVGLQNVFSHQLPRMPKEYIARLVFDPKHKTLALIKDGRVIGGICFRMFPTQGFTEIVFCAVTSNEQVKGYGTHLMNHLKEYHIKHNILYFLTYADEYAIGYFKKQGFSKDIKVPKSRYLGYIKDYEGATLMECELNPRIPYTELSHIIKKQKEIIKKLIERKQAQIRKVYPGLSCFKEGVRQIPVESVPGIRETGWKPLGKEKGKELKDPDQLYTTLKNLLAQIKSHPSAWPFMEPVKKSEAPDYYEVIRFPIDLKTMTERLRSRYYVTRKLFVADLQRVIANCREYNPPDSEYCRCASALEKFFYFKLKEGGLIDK
#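 Preincubate 20nM GCN5L2 with compound 15 min, RT → add 50uM ThioGlo1 + 75uM H3(1-25) + 70uM acetyl-CoA → read fluorescence 0 and 20 min. Primary qHTS; fluorescent artifacts likely.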
# POLI inh: inhibitors of human DNA polymerase iota | AID 588590 | Q9UNA4 | hit rate 1% among 390,000 | Pol iota fluorescent replication assay, 10 min | Potency, µM (series often up to 115 µM), usual class: inhibitors
#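 Pol iota at 10 nM preincubated 15 min with compounds at room temperature; reaction started with fluorescent substrate, 50 nM final. Fluorescence read kinetically at 0 and 10 min; buffer-only wells as negative control.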
# POLK inh: blocks human DNA polymerase kappa activity. Q9UBT6. purified Pol kappa, fluorescent DNA synthesis assay, 10 min. Potency, µM (highest dose often 107 µM), actives largely listed as inhibitors. hit rate 0.53% among 400,000. AID 588579
#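 First, compounds were pin-transferred onto 10 nM Pol kappa. After 15 min at room temperature, substrate was added to 50 nM final. Fluorescence was then measured kinetically at 0 and 10 min.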
# GLS inh: glutaminase GLS (human) inhibition | GLS enzymatic activity, qHTS titration | Potency, µM (series often up to 45.5 µM), actives largely listed as inhibitors | hit rate 0.21% among 410,000
#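 Assay buffer: 45 mM KH2PO4 pH 8.2, 0.02% Tween-20. hKGA acts on L-glutamine (1 mM solution added); product glutamate is reported by an oxidase/peroxidase Amplex Red coupling, with fluorescence taken at baseline and 30 min.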
# POLB inh: DNA polymerase beta (human) inhibition; hit rate 1.3% among 340,000; AID 485314; Potency, µM (highest dose often 114 µM), actives largely listed as inhibitors; Pol beta primer extension/strand displacement, fluorescence kinetic; P06746
#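 Homogeneous kinetic assay of primer extension and strand displacement by 10 nM Pol beta, preincubated 15 min at room temperature with compound before 50 nM substrate (final) was added. Read at 0 and 10 min; four-parameter Hill fit.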
# TbPGK inh: blocks T. brucei phosphoglycerate kinase; shares compounds with POLK inh; TbPGK coupled GAPDH assay, Kinase-Glo luminescence; Potency, µM (series often up to 57.5 µM), usual class: inhibitors; hit rate 79% among 500; note: nearly all actives have a fitted effect of over 65% in size
# Pol iota confirm: Human Pol iota inhibitor confirmatory assay. shares compounds with POLK inh. Pol iota primer extension, TAMRA/BHQ fluorescence. Potency, µM, actives largely listed as inhibitors. hit rate 77% among 1,500
# Numbers stand for hits; 0 = inactive; ? = inconclusive; - = no result shown; [ ] = another dose, or the depositor's remark. Calls come from the whole dose curve; as a rule, active = well fitted curve in the direction sought with a large enough effect; inconclusive = small, poorly fitted or top-dose-only effect, or another doubt; inactive = no such curve, though single readings can be large; an effect the other way counts as inactive or inconclusive.
SMILES,POLH inh,GCN5L2 inh,POLI inh,POLK inh,GLS inh,POLB inh,TbPGK inh,others
CCS(=O)(=O)c1nc(S(=O)(=O)c2ccc(C)cc2)c(NCc2ccccc2Cl)s1,0,0,0,0,0,0,-,
O=C(CCN1C(=O)/C(=C/c2ccc3c(c2)OCO3)SC1=S)Nc1ccc(C(=O)O)cc1,?,0,?,0,0,?,-,Pol iota confirm=75
Cc1nc2c(-c3ccccc3)c(C)nn2c(C)c1CCC(=O)Nc1ccccc1F,0,0,0,0,0,0,-,
COc1ccc(/C=C2/C(=N)N3N=C(CC(=O)N4CCCC4)SC3=NC2=O)cc1,?,0,0,0,0,0,-,
CCOC(=O)c1cnc2cc(-c3ccc(OCC)cc3)nn2c1-c1ccccc1,0,0,0,0,0,0,-,
C=CCCCCCCCCCBr,-,0,-,0,-,-,-,
C=CCN1CC[C@@H](O)C(=C)S1(=O)=O,-,-,0,0,-,-,-,
Cc1ccc(C(=O)O/N=C(\N)c2ccccn2)c(C)c1,0,0,0,0,0,0,7.3µM,
O=c1c(OC2OC(CO)C(O)C(O)C2O)c(-c2ccc(O)c(O)c2)oc2cc(O)cc(O)c12 (stereo not given),?,0,25µM,18µM,0,0,?,
Cc1ccc(-c2cc3c(nn2)-c2ccccc2C3=O)cc1,?,0,0,0,0,0,5.8µM,
Cc1ccc(SCCC(=O)NCc2ccncc2)cc1,0,0,0,0,0,0,-,
Cc1ccc(C(=O)OCC(=O)NCCc2ccc(S(N)(=O)=O)cc2)o1,?,0,0,0,0,-,-,
Cc1ccc2c(c1)ncc[n+]2CC(=O)c1ccc(F)cc1,-,-,0,0,-,-,-,
COc1ccccc1NC(=O)Cc1coc2cc(C)ccc12,0,0,0,0,0,0,-,
O=C(CCN1C(=O)c2cccc3cccc(c23)C1=O)NCc1ccco1,0,0,?,0,0,?,-,
COC(=O)CCSc1cc(NCCOC(C)=O)c([N+](=O)[O-])c2nonc12,?,0,?,0,0,0,-,
COc1ccc(O)c(C(c2c(C)[nH][nH]c2=O)c2c(C)[nH][nH]c2=O)c1,0,?,0,0,?,?,-,Pol iota confirm=?
COc1ccc(OC)c(-c2c3cc(O)c(=O)cc-3oc3cc(O)c(O)cc23)c1,-,?,?,?,0,45µM,0.37µM,
CCOc1ccc(/C=C2\SC(=S)N(CCC(=O)Nc3cccc(C(=O)O)c3)C2=O)cc1,45µM,0,?,0,0,0,-,Pol iota confirm=75
O=C(CNc1ccc2ccccc2c1)N/N=C/C=C/c1cccc([N+](=O)[O-])c1,16µM,0,?,0,0,?,-,Pol iota confirm=75
CC(=O)Nc1ccc2c(c1)C(=O)c1ccccc1C2=O,0,0,?,0,0,0,-,
Cc1cc(C)nc(/N=c2/ssnc2Cl)c1,0,0,0,0,0,0,-,
COc1ccc(C(=O)O/N=C(\N)c2ccccn2)cc1,0,0,0,0,0,0,5.2µM,
O=C(Nc1ccc2oc(=O)ccc2c1)c1ccc(-c2cccc([N+](=O)[O-])c2)o1,32µM,?,0,0,0,2.8µM,-,Pol iota confirm=21
CC(C)CCNC(=O)c1ccc2c(c1)NC(=O)C(CS(=O)(=O)Cc1ccc(F)cc1)N2 (stereo not given),?,0,0,0,13µM,0,-,Pol iota confirm=?
SMILES,POLH inh,GCN5L2 inh,POLI inh,POLK inh,GLS inh,POLB inh,TbPGK inh,others
OC(C[n+]1cccc(Br)c1)c1ccccc1 (stereo not given),-,-,0,0,-,-,-,
Cn1nc(C(=O)Nc2ccc(S(=O)(=O)N3CCCC3)cc2)ccc1=O,0,0,0,0,0,0,-,
CCN(CC)c1ccc(C(=C2C=CC(=[N+](CC)CC)C=C2)c2ccc(N(CC)CC)cc2)cc1,0,-,0,0,0,-,16µM,
O=c1c2ccccc2cnn1-c1nc2ccccc2[nH]1,0,0,0,0,0,0,5.8µM,
CCC1CN(S(=O)(=O)c2cc(-c3cc(C)no3)ccc2C)c2cc(Cl)ccc2O1 (stereo not given),0,0,0,0,0,0,-,
COc1ccc(NC(=O)CN2C(=O)NC3(CCCC3)C2=O)cc1Cl,0,0,0,0,0,0,-,
Cc1ccc(-n2c(C)cc(C(=O)OCC(=O)N3CCOCC3)c2C)cc1,0,0,0,0,0,-,-,
CC(C)(C)n1ncc2c(=O)n(Cc3c(F)ccc(Cl)c3Cl)cnc21,-,-,0,0,-,-,-,
COc1ccc(C(=O)NNC(=O)c2ccccn2)cc1,0,0,0,0,0,0,5.2µM,
Cc1csc2c(=O)sc(NC(=O)c3cccs3)nc12,?,?,?,0,0,?,26µM,
COc1ccc(NC(=O)/C(C#N)=C/c2ccc(Br)o2)cc1,?,0,22µM,79µM,0,10µM,-,Pol iota confirm=?
CCCC1=NN2C(=N)/C(=C\c3cc(C)n(Cc4ccccc4)c3C)C(=O)N=C2S1,0,0,0,0,0,0,-,
COc1cc(C(c2c(C)[nH][nH]c2=O)c2c(C)[nH][nH]c2=O)ccc1OC(C)C,0,0,0,0,0,0,-,
COc1ccc(/C=C2\SC(=S)N(CCCC(=O)NNC(=O)c3ccccc3O)C2=O)cc1,0,0,0,0,0,0,-,
COc1ccc(N2CC(NC(=O)/C=C\c3ccc(OC)c(OC)c3)CC2=O)cc1 (stereo not given),0,0,0,0,0,0,-,
O=[N+]([O-])c1ccc2nc(SCc3cn4cc(Cl)ccc4n3)[nH]c2c1,50µM,0,28µM,0,0,5.6µM,-,Pol iota confirm=?
N/C(=N\OC(=O)c1ccccc1Cl)c1ccccn1,0,0,0,0,0,0,16µM,
CCOc1cc(N2CCOCC2)c(OCC)cc1NC(=O)c1cc(-c2ccco2)nc2ccccc12,79µM,0,?,0,0,?,-,Pol iota confirm=?
Cc1ccc(-c2cc(C(=O)Nc3ccc(S(=O)(=O)N4CC(C)OC(C)C4)cc3)[nH]n2)c(O)c1 (stereo not given),0,0,40µM,?,0,18µM,-,Pol iota confirm=75
CCN(CC)c1ccc(C(=O)NCc2ccc3c(c2)CCN3C(C)=O)cc1,0,0,0,0,0,0,-,
CCCN(c1ccc(C(C)C)cc1)S(=O)(=O)c1ccc2c(c1)CCN2C(=O)CC,0,0,0,0,0,0,-,
